# Results as given in PMC5540273 (PLoS ONE, 2017).
# System: CDC2L2
# Conditions: concentration: 1 μM, replicates: in singlicate; n = 1
# 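Also: KINOMEscan kinase panel screen.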
row,SMILES,%Inh [%]
1,Cc1nccc(-c2c(-c3ccc(F)cc3)ncn2CCCN2CCOCC2)n1.Cl [SB-282975],23
2,O=C1NC(=O)C(c2ccc(Cl)cc2)=C1Nc1cccc(Cl)c1 [SB-317651],4
3,Cc1ccc(NC(=O)Nc2ccccc2)cc1-c1ccc(C(=O)Nc2ccncc2)cc1 [GSK1398471],13
4,O=C(Nc1n[nH]c2nc(-c3cccs3)c(Br)cc12)C1CCCC1 [SB-743341],0
5,COC(=O)C(NC(=O)NC1CCN(c2ccnc(Nc3ccc(F)cc3)n2)C1)c1ccccc1 (centres unmarked) [GSK1379712],17
6,CC(=O)c1cccc(NC(=O)NC2CCN(c3ccnc(Nc4ccc(F)cc4)n3)C2)c1 (centres unmarked) [GSK1379710],17
7,CCc1ccc(-c2ccc3c(c2)-c2n[nH]cc2S(=O)(=O)N3C)cc1,0
8,O=C(Nc1n[nH]c2nc(-c3cccs3)c(Br)cc12)C1CC1 [SB-735297],12
9,COC(=O)C(Cc1ccccc1)NC(=O)NC1CCN(c2ccnc(Nc3ccc(F)cc3)n2)C1 (centres unmarked) [GSK1379714],18
10,CC(C)c1ccc(O)cc1Nc1ccnc2ccc(C(F)(F)F)cc12 [GW482059],5
11,Cc1ccc(NC(=O)c2ccc(Cl)cc2)cc1-c1ccc(C(=O)Nc2ccncc2)cc1 [GSK1398467],24
12,CC(C)c1cc(-c2ccc3c(N)n[nH]c3c2)nc(N)n1 [GSK2250882],5
13,Cn1cnc2c(N)ncnc21 [SKF-97623],0
14,COc1ccc(Nc2nccc(N3CCC(NC(=O)C(C)c4ccc(Cl)cc4)C3)n2)cc1 (centres unmarked) [GSK1379735],6
15,COc1ccc(Nc2nccc(-c3ccc(NC(=O)c4cc5cc(F)ccc5[nH]4)cc3)n2)cc1 [GSK1229496],14
16,CNc1nc(-c2ccc3c(N)n[nH]c3c2)cc(N2C[C@@H](C(=O)NC3CCCCC3)OC[C@H]2C)n1 [GSK2375584],25
17,Cc1ccccc1-c1cc(-c2c[nH]nc2-c2ccccn2)ccn1 [GW680061],9
18,CCn1c(-c2ccccc2)nc2cnccc21 [SB-733416],0
19,c1ccc(-c2ccnc3[nH]ccc23)cc1 [SB-693578],6

row,SMILES,%Inh [%]
1,CC(=O)c1c(C)c2cnc(Nc3ccn(C)n3)nc2n(C2CCCC2)c1=O,100
2,O=C(Nc1n[nH]c2cc(-c3ccsc3)ccc12)C1CC1 [SB-732932],3
3,CSc1ccc(-c2nc3n(c2-c2ccncc2)CCC3)cc1 [SKF-105561],24
4,O=C(Nc1n[nH]c2nc(-c3ccco3)c(Br)cc12)C1CCN(Cc2ccccc2)C1.O=C(O)[C@H](O)[C@@H](O)C(=O)O (centres unmarked) [SB-742034],36
5,CNc1nc(-c2ccc3c(N)n[nH]c3c2)cc(N2C[C@@H](C(=O)Nc3ccccc3)CC[C@H]2C)n1 [GSK2298859],21
6,Cn1cncc1C(=O)NC1CCN(c2ccnc(Nc3ccc(F)cc3)n2)C1 (centres unmarked) [GSK1379717],6
7,O=c1cc(N2CCOCC2)nc2n(Cc3ccccc3F)ccn12 [GSK2297428],12
8,CCCCc1nn2ncccc2c1-c1ccnc(NC2CC2)n1 [GW684374],11
9,O=C1NC(=O)C(c2ccc(Cl)cc2)=C1Nc1ccc(O)cc1 [SB-340867],0
10,COc1ccc(Nc2nccc(NCCNC(=O)Nc3cc(C)ccc3C)n2)cc1 [GSK1379899],0
11,CC[C@@H]1CO[C@H](C(=O)Nc2ccccc2)CN1c1cc(-c2ccc3c(N)n[nH]c3c2)nc(NC)n1 [GSK2376236],14
12,COc1cccc(CNC(=O)NC2CCN(c3ccnc(Nc4ccc(F)cc4)n3)C2)c1 (centres unmarked) [GSK1379723],0
13,Cc1ccc(NC(=O)Nc2ccc(Cl)c(C(F)(F)F)c2)cc1-c1ccc(C(=O)Nc2ccncc2)cc1 [GSK1398470],20
14,Nc1ncnc2occ(-c3ccc4c(c3)CCN4C(=O)Cc3cc(F)ccc3F)c12 [GSK2645446],12
15,Fc1ccc(-c2nc3n(c2-c2ccncc2)CCS3)cc1 [GI98581],0
16,Cc1ccc(NC(=O)Nc2ccccc2F)cc1-c1ccc(C(=O)Nc2ccncc2)cc1 [GSK1398477],10
17,Cc1c(Cn2c(C)c(C)n3c(=O)cc(N4CCOCC4)nc23)cccc1C(F)(F)F [GSK2328680],14
18,COc1ccc(Nc2nccc(N3CCC(NC(=O)c4cc5ccccc5s4)C3)n2)cc1 (centres unmarked) [GSK1379738],17

# System: T1, CDC2L5
# T1 construct: gene CDK13
# Conditions: concentration: 1 μM, replicates: in singlicate; n = 1
row,SMILES,%Inh [%]
1,Cc1nccc(-c2c(-c3ccc(F)cc3)ncn2CCCN2CCOCC2)n1.Cl [SB-282975],5
2,O=C1NC(=O)C(c2ccc(Cl)cc2)=C1Nc1cccc(Cl)c1 [SB-317651],0
3,Cc1ccc(NC(=O)Nc2ccccc2)cc1-c1ccc(C(=O)Nc2ccncc2)cc1 [GSK1398471],0
4,O=C(Nc1n[nH]c2nc(-c3cccs3)c(Br)cc12)C1CCCC1 [SB-743341],13
5,COC(=O)C(NC(=O)NC1CCN(c2ccnc(Nc3ccc(F)cc3)n2)C1)c1ccccc1 (centres unmarked) [GSK1379712],0
6,CC(=O)c1cccc(NC(=O)NC2CCN(c3ccnc(Nc4ccc(F)cc4)n3)C2)c1 (centres unmarked) [GSK1379710],0
7,CCc1ccc(-c2ccc3c(c2)-c2n[nH]cc2S(=O)(=O)N3C)cc1,0
8,O=C(Nc1n[nH]c2nc(-c3cccs3)c(Br)cc12)C1CC1 [SB-735297],24
9,COC(=O)C(Cc1ccccc1)NC(=O)NC1CCN(c2ccnc(Nc3ccc(F)cc3)n2)C1 (centres unmarked) [GSK1379714],0
10,CC(C)c1ccc(O)cc1Nc1ccnc2ccc(C(F)(F)F)cc12 [GW482059],0
11,Cc1ccc(NC(=O)c2ccc(Cl)cc2)cc1-c1ccc(C(=O)Nc2ccncc2)cc1 [GSK1398467],0
12,CC(C)c1cc(-c2ccc3c(N)n[nH]c3c2)nc(N)n1 [GSK2250882],0
13,Cn1cnc2c(N)ncnc21 [SKF-97623],0
14,COc1ccc(Nc2nccc(N3CCC(NC(=O)C(C)c4ccc(Cl)cc4)C3)n2)cc1 (centres unmarked) [GSK1379735],0
15,COc1ccc(Nc2nccc(-c3ccc(NC(=O)c4cc5cc(F)ccc5[nH]4)cc3)n2)cc1 [GSK1229496],0
16,CNc1nc(-c2ccc3c(N)n[nH]c3c2)cc(N2C[C@@H](C(=O)NC3CCCCC3)OC[C@H]2C)n1 [GSK2375584],0
17,Cc1ccccc1-c1cc(-c2c[nH]nc2-c2ccccn2)ccn1 [GW680061],0
18,CCn1c(-c2ccccc2)nc2cnccc21 [SB-733416],98.3
19,c1ccc(-c2ccnc3[nH]ccc23)cc1 [SB-693578],0

row,SMILES,%Inh [%]
1,CC(=O)c1c(C)c2cnc(Nc3ccn(C)n3)nc2n(C2CCCC2)c1=O,0
2,O=C(Nc1n[nH]c2cc(-c3ccsc3)ccc12)C1CC1 [SB-732932],47
3,CSc1ccc(-c2nc3n(c2-c2ccncc2)CCC3)cc1 [SKF-105561],30
4,O=C(Nc1n[nH]c2nc(-c3ccco3)c(Br)cc12)C1CCN(Cc2ccccc2)C1.O=C(O)[C@H](O)[C@@H](O)C(=O)O (centres unmarked) [SB-742034],44
5,CNc1nc(-c2ccc3c(N)n[nH]c3c2)cc(N2C[C@@H](C(=O)Nc3ccccc3)CC[C@H]2C)n1 [GSK2298859],0
6,Cn1cncc1C(=O)NC1CCN(c2ccnc(Nc3ccc(F)cc3)n2)C1 (centres unmarked) [GSK1379717],0
7,O=c1cc(N2CCOCC2)nc2n(Cc3ccccc3F)ccn12 [GSK2297428],0
8,CCCCc1nn2ncccc2c1-c1ccnc(NC2CC2)n1 [GW684374],0
9,O=C1NC(=O)C(c2ccc(Cl)cc2)=C1Nc1ccc(O)cc1 [SB-340867],0
10,COc1ccc(Nc2nccc(NCCNC(=O)Nc3cc(C)ccc3C)n2)cc1 [GSK1379899],0
11,CC[C@@H]1CO[C@H](C(=O)Nc2ccccc2)CN1c1cc(-c2ccc3c(N)n[nH]c3c2)nc(NC)n1 [GSK2376236],0
12,COc1cccc(CNC(=O)NC2CCN(c3ccnc(Nc4ccc(F)cc4)n3)C2)c1 (centres unmarked) [GSK1379723],0
13,Cc1ccc(NC(=O)Nc2ccc(Cl)c(C(F)(F)F)c2)cc1-c1ccc(C(=O)Nc2ccncc2)cc1 [GSK1398470],0
14,Nc1ncnc2occ(-c3ccc4c(c3)CCN4C(=O)Cc3cc(F)ccc3F)c12 [GSK2645446],0
15,Fc1ccc(-c2nc3n(c2-c2ccncc2)CCS3)cc1 [GI98581],0
16,Cc1ccc(NC(=O)Nc2ccccc2F)cc1-c1ccc(C(=O)Nc2ccncc2)cc1 [GSK1398477],0
17,Cc1c(Cn2c(C)c(C)n3c(=O)cc(N4CCOCC4)nc23)cccc1C(F)(F)F [GSK2328680],0
18,COc1ccc(Nc2nccc(N3CCC(NC(=O)c4cc5ccccc5s4)C3)n2)cc1 (centres unmarked) [GSK1379738],0
